In PubChem BioAssay (NCATS):
A number with no mark means an inactive call. Inconclusive results are not listed. Active and inactive are the calls of the source. Unless noted, calls follow the shape of the dose curve; as a rule, active = well fitted curve in the direction sought with a large enough effect; inconclusive = small, poorly fitted or top-dose-only effect, or another doubt; inactive = no such curve, though single readings can be large; an effect the other way counts as inactive or inconclusive.

Assays:
[1] = target: Lysosomal acid glucosylceramidase (Homo sapiens) (UniProt P04062); test: Glucocerebrosidase-p2 (AID 348; in the data active = potency below about 10 µM; also: potency is read from the fitted curve at half-maximal effect); settings: purified GBA, blue fluorogenic substrate, 40 min
Lysosomal acid glucosylceramidase (Homo sapiens), sequence (P04062 whole entry, looked up): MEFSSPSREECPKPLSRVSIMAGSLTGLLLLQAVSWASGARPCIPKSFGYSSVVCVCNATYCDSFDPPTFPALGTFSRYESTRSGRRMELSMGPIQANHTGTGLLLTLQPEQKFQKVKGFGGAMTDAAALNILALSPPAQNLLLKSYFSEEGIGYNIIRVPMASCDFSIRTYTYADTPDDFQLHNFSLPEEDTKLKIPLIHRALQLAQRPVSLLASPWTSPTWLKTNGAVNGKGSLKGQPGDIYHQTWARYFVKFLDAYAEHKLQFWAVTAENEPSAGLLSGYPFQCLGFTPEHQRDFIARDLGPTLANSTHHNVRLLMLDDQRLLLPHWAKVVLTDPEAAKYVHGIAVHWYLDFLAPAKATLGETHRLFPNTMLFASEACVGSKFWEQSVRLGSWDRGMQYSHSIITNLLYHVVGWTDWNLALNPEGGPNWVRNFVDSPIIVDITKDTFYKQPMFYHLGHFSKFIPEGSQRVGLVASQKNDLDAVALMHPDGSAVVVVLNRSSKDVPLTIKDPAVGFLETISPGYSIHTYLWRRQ
Procedure, shortened: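 Compounds titrated from 0.6 nM upwards against 0.2 nM enzyme in pH 5.9 citric acid/KH2PO4, taurocholate, tween-20; blue fluorogenic substrate 80 uM, 40 min room temperature, stopped and read Ex 365/Em 440 for AC50.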

[2] = NFAT Signaling Pathway (AID 444; active = well fitted curve in either direction with a large enough effect, not every such curve was filed as active;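 also: carbachol stimulus at about its EC50 of 1 µM final; % is scaled to controls: 0 for no effect and ±100 for the full control effect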); settings: Jurkat NFAT-bla M1, carbachol, beta-lactamase ratio, 5 h; at 7.69 µM (top of the series) unless noted
Procedure, shortened: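 Jurkat cells with NFAT-driven β-lactamase reporter and co-expressed M1 receptor, stimulated with carbachol (final 1 uM, ~EC50), compound titration, 5 h at 37 °C. CCF4 loaded 1 h at RT; 460/530 nm ratio gave %activity and AC50.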

[3] = Stat Signaling Pathway (AID 446; active = well fitted curve in either direction with a large enough effect, not every such curve was filed as active;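 also: ME-180 cervical cancer cells given 40 pM IL-6 alongside compound; SIE-controlled beta-lactamase reporter measured as 460/530 nm FRET emission ratio; % is scaled to controls: 0 for no effect and ±100 for the full control effect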); settings: ME-180 SIE beta-lactamase reporter, IL-6 stimulated, 5 h; series mostly up to 7.69 µM
Procedure, shortened: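 IL-6/STAT signaling read in ME-180 cells via an SIE beta-lactamase reporter. Stimulus was 40 pM IL-6 (its AC50) for 5 hrs, so both activation and inhibition register.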

[4] = target: Glucocorticoid receptor (Homo sapiens) (UniProt P04150); test: GR-GFP Redistribution (AID 450;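 active = compounds whose dose series gives a full or clear partial fitted curve of increased nuclear translocation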; also: potency is read from the fitted curve at half-maximal effect); settings: U2OS GR-GFP nuclear translocation, laser cytometry, 2 h
Glucocorticoid receptor (Homo sapiens), sequence (P04150 whole entry, looked up, the tested form may be a part): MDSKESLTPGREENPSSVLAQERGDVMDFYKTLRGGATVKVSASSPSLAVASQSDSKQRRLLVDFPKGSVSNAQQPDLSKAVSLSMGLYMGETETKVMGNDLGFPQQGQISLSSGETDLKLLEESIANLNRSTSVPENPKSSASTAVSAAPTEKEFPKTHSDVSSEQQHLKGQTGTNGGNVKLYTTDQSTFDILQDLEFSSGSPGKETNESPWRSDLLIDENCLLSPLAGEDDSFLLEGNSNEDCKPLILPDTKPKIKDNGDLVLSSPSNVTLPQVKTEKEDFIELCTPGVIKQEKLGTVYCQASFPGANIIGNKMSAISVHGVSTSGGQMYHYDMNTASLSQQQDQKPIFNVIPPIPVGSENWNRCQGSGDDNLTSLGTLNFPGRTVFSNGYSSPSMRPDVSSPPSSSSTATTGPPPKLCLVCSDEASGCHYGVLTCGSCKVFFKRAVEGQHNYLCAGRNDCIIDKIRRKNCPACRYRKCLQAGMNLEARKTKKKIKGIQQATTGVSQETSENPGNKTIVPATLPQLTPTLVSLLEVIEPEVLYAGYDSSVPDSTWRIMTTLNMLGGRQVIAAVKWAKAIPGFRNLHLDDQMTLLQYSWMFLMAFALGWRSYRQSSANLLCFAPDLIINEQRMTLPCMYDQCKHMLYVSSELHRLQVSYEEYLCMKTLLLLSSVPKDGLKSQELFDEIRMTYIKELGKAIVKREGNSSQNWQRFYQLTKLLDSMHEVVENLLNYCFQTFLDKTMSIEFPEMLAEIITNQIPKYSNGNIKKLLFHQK

[5] = target: Glucocorticoid receptor (Homo sapiens) (UniProt P04150); test: GR-EFC Redistribution (AID 451; calls by dose curve; also: potency is read from the fitted curve at half-maximal effect); settings: CHO-K1 GR-EFC translocation, beta-gal luminescence, 2 h
Procedure, shortened: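 CHO-K1 cells expressing nuclear EA and GR-ED fragments of b-gal; compounds titrated up to 46 uM final, 2 h at 37 C. GR nuclear translocation read as complemented b-gal luminescence after 1 h RT detection.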

[6] = target: Mitogen-activated protein kinase 10 (Mus musculus) (UniProt Q61831); test: JNK3 AlphaScreen Assay (AID 530; active = well fitted curve in either direction with a large enough effect, not every such curve was filed as active;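 also: kinase came from lysate of stimulated human HepG2 cells; signal reports phosphorylation of biotinylated GST-cJun 1-79 at Ser73 with 10 µM ATP; % is scaled to controls: 0 for no effect and ±100 for the full control effect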); settings: JNK3 lysate, c-Jun phosphorylation; series mostly up to 57.1 µM
Procedure, shortened: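 qHTS format: compounds tested as titrations against IL-1beta/TNF-alpha-activated HepG2 lysate JNK3 with biotin-GST-cJun substrate and 10 uM ATP at room temperature. Loss of anti-phospho-cJun AlphaScreen signal indicates inhibition.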

[7] = target: 3',5'-cyclic-AMP phosphodiesterase 4B (Homo sapiens) (UniProt Q07343); test: qHTS Assay for Inhibitors of PDE-IV (AID 607; active = well fitted activation curve with a large enough effect in the main read-out, with a control signal flat, not every such curve was filed as active; also: % of control where 0% means no effect); settings: HEK293 ACTOne CNG channel cells, membrane potential fluorescence; series mostly up to 22.9 µM
3',5'-cyclic-AMP phosphodiesterase 4B (Homo sapiens), sequence (Q07343 whole entry, looked up): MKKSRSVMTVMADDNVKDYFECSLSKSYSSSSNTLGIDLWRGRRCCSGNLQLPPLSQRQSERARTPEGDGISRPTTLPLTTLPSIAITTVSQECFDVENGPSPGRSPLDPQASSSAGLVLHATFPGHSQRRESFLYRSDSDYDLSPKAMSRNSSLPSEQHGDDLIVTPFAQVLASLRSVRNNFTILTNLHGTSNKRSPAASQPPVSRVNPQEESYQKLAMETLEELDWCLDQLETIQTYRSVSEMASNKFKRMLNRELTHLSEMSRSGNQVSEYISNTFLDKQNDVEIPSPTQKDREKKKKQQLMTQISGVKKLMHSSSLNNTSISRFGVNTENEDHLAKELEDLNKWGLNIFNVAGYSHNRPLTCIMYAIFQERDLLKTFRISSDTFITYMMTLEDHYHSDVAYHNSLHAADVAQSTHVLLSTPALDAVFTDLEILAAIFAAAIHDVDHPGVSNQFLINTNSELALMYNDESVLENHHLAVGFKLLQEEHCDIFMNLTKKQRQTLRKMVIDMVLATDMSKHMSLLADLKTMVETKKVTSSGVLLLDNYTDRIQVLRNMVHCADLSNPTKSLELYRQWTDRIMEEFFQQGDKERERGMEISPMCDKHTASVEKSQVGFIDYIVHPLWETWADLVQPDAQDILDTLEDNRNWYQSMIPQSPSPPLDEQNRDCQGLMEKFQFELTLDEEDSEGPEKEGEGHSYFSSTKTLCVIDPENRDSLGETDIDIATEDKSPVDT
Procedure, shortened: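 Live HEK293 cells with a modified cyclic nucleotide-gated (CNG) channel report intracellular cAMP via membrane-potential dye fluorescence (ex 535/em 590 nm). Endogenous PDE-IV was targeted. Compounds were tested at up to 22.9 uM final; RO 20-1724 100 uM served as control.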

[8] = target: Cytochrome P450 2C9 (Homo sapiens) (UniProt P11712); test: qHTS Assay for Inhibitors and Substrates of Cytochrome P450 2C9 (AID 883); settings: recombinant CYP2C9, luciferin-H luminescence, 60 min; series mostly up to 57.1 µM; also: potency is read from the fitted curve at half-maximal effect; nearly all actives have a fitted effect of over 60% in size
Cytochrome P450 2C9 (Homo sapiens), sequence (P11712 whole entry, looked up): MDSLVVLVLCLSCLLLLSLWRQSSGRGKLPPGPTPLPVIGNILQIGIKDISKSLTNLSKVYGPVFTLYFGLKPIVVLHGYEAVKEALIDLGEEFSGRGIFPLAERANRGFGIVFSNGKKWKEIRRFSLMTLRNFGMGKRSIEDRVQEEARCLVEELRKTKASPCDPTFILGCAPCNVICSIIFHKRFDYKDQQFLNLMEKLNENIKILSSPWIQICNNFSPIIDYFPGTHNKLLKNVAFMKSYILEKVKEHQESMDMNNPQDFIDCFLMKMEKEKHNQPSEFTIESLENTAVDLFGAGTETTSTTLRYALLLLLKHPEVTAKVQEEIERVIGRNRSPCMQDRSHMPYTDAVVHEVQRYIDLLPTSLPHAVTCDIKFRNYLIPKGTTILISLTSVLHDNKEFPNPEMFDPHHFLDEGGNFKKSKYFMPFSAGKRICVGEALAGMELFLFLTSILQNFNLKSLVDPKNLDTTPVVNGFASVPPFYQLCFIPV
Procedure, shortened: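 10nM CYP2C9 + 100uM Luciferin-H (=KM), 25mM KPO4; cpd 10 min 37C; NADPH regen, 60 min 37C; stop/detect with P450 Glo-Buffer 20 min; luminescence. Norm. to 57uM sulphaphenazole as full inhibition.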

[9] = target: Cytochrome P450 3A4 (Homo sapiens) (UniProt P08684); test: qHTS Assay for Inhibitors and Substrates of Cytochrome P450 3A4 (AID 884); settings: recombinant CYP3A4, Luciferin-PPXE luminescence; series mostly up to 57.1 µM; also: potency is read from the fitted curve at half-maximal effect; nearly all actives have a fitted effect of over 50% in size
Cytochrome P450 3A4 (Homo sapiens), sequence (P08684 whole entry, looked up): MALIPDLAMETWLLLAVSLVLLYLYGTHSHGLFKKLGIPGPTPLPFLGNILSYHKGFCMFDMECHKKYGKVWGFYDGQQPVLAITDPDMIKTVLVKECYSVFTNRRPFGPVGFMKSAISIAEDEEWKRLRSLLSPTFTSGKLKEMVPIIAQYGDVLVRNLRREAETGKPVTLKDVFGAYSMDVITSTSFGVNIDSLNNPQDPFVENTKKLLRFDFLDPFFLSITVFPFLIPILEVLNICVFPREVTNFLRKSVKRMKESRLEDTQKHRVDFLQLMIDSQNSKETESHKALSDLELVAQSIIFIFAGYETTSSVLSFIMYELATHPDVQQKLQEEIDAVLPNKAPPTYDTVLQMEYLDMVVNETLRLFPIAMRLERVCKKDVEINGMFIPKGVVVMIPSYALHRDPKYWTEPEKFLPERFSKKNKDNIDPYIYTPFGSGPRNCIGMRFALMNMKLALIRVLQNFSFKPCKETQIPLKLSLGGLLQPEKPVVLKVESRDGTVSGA
Procedure, shortened: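 20 nM human CYP3A4 with 25 uM Luciferin-PPXE (at KM) in 200 mM KPO4, preincubated 10 min with compound; NADPH regeneration started a 60 min RT reaction. Luciferin detected by luminescence, normalized to 57 uM ketoconazole as full inhibition.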

[10] = target: Cytochrome P450 3A4 (Homo sapiens) (UniProt P08684); test: qHTS Assay for Activators of Cytochrome P450 3A4 (AID 885); settings: recombinant CYP3A4, Luciferin-PPXE luminescence, 60 min; series mostly up to 57.1 µM; also: nearly all actives have a fitted effect of over 65% in size
Procedure, shortened: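 Quantitative HTS format: compounds preincubated with 20nM human CYP3A4 and Luciferin-PPXE substrate at KM, reaction started by NADPH regeneration, stopped after 60 min, luciferase luminescence read 20 min later.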

[11] = target: Cytochrome P450 2C19 (Homo sapiens) (UniProt P33261); test: qHTS Assay for Inhibitors and Substrates of Cytochrome P450 2C19 (AID 899); settings: recombinant CYP2C19, luciferin-H EGE luminescence; series mostly up to 57.1 µM; also: potency is read from the fitted curve at half-maximal effect; nearly all actives have a fitted effect of over 60% in size
Procedure, shortened: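 Luminescent read-out of luciferin formed from Luciferin-H EGE (10uM, equal to KM). Enzyme 5nM in 50mM KPO4; compound added, 10 min at 37C, then NADPH regenerating system for 60 min at 37C. Full inhibition defined by 57uM ketoconazole.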

[12] = target: Dual specificity protein kinase CLK4 (Homo sapiens) (UniProt Q9HAZ1); test: qHTS Assay for Inhibitors of CDC-like Kinase 4 (Kinase-Glo Assay) (AID 1770); settings: recombinant Clk4, Kinase-Glo ATP depletion luminescence; series mostly up to 66.7 µM; also: nearly all actives have a fitted effect of over 65% in size; also: potency is read from the fitted curve at half-maximal effect
Dual specificity protein kinase CLK4 (Homo sapiens), sequence (Q9HAZ1 whole entry, looked up): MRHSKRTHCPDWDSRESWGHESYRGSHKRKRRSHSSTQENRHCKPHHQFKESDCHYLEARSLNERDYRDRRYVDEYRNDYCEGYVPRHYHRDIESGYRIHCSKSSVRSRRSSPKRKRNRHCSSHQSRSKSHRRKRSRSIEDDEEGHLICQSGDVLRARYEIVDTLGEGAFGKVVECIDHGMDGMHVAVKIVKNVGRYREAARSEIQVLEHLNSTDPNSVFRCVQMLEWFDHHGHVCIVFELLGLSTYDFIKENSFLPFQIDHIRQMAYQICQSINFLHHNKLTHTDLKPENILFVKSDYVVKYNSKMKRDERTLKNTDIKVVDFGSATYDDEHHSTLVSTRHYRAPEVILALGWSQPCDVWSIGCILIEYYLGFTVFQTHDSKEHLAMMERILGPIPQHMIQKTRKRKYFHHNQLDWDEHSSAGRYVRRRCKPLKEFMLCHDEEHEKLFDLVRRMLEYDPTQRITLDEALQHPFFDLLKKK
Procedure, shortened: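 Clk4 25 nM, RS peptide 100 uM, ATP 1 uM, pH 7.5 Tris, 10 mM MgCl2, 2.5 mM DTT; 4.5 h RT; ATP depletion read by Kinase-Glo luminescence.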

[13] = target: Dual specificity protein kinase CLK4 (Homo sapiens) (UniProt Q9HAZ1); test: qHTS Assay for Inhibitors of CDC-like Kinase 4 (ADP-FP Assay) (AID 1795); settings: Transcreener ADP fluorescence polarization; series mostly up to 50 µM; also: nearly all actives have a fitted effect of over 60% in size; also: potency is read from the fitted curve at half-maximal effect
Procedure, shortened: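 Kinase activity was followed as ADP output, converted from fluorescence polarization with a calibration curve. Reactions ran one hour at low ATP (1 uM) with RS peptide substrate.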

[14] = target: Ubiquitin carboxyl-terminal hydrolase 1 (Homo sapiens) (UniProt O94782); test: Inhibitors of USP1/UAF1: Pilot qHTS (AID 504865); settings: purified USP1/UAF1, Ub-rhodamine cleavage fluorescence; series mostly up to 54.9 µM;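 also: rhodamine fluorescence freed from ubiquitin-rhodamine substrate followed over time; top concentration of the series differs between compounds; % is scaled to controls: 0 for no effect and ±100 for the full control effect; nearly all actives have a fitted effect of over 35% in size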
Ubiquitin carboxyl-terminal hydrolase 1 (Homo sapiens), sequence (O94782 whole entry, looked up): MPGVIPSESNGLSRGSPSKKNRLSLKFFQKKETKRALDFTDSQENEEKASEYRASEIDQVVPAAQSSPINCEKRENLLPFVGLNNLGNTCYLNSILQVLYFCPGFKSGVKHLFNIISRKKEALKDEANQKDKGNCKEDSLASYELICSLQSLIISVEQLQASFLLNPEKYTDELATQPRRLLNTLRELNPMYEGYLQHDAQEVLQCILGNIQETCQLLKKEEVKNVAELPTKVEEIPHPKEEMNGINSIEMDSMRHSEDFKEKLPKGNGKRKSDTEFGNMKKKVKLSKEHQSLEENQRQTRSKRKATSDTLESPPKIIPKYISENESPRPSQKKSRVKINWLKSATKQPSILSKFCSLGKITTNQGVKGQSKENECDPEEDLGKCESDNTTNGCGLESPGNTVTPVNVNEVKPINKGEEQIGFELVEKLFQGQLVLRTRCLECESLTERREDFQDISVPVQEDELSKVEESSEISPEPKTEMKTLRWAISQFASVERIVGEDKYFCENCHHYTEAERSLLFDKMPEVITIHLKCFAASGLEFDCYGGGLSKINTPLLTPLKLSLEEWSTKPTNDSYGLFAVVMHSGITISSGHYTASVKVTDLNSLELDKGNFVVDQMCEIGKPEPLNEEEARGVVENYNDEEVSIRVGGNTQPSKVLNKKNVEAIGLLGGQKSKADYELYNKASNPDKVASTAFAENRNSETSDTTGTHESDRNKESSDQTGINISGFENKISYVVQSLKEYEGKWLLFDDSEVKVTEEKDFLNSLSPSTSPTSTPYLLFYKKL
Procedure, shortened: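 Enzyme-free wells gave the negative control, while test wells held 1nM USP1/UAF1 preincubated with compound for 15 min at room temperature. Ub-Rho at 150nM final started the reaction, and fluorescence at 480/540 nm was recorded kinetically.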

[15] = AP1 Signaling Pathway (AID 357; active = well fitted curve in either direction with a large enough effect, not every such curve was filed as active;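 also: ME-180 reporter cells stimulated with EGF at its EC50 level; % is scaled to controls: 0 for no effect and ±100 for the full control effect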); settings: ME-180 AP-1-bla reporter, EGF-induced, beta-lactamase ratio, 5 h; at 7.69 µM (top of the series) unless noted
Procedure, shortened: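 In this screen, ME-180 cells in Opti-MEM with 0.5% dialyzed FBS received EC50 EGF and compound titrations for 5 h. AP-1 reporter beta-lactamase was detected via CCF4 ratio, giving AC50 for positive and negative modulators.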

[16] = target: Cytochrome P450 1A2 (Homo sapiens) (UniProt P05177); test: p450-cyp1a2 (AID 410; calls by dose curve; also: potency is read from the fitted curve at half-maximal effect); settings: recombinant CYP1A2, luciferin-ME demethylation, luminescence; series mostly up to 57 µM
Cytochrome P450 1A2 (Homo sapiens), sequence (P05177 whole entry, looked up): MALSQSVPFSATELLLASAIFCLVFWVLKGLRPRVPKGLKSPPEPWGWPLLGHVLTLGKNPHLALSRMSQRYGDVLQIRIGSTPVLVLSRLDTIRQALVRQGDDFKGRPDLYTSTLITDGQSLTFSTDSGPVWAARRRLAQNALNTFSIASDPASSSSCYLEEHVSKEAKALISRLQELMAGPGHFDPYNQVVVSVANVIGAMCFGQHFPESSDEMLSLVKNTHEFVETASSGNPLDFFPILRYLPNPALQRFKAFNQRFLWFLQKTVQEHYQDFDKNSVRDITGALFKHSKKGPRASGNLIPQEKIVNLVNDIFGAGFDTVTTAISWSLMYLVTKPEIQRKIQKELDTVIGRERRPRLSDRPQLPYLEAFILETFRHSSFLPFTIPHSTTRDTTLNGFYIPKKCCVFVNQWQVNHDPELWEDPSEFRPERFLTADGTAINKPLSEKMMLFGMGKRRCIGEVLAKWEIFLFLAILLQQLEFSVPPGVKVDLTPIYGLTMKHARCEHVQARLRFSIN
Procedure, shortened: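 Inhibition was calculated relative to 57 uM furafylline (full inhibition). The reaction used human CYP1A2 at 20nM with Luciferin-ME at its Km, 100uM, driven by an NADPH-regenerating system for 60 min at room temperature.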

[17] = qHTS Assay for Identification of Small Molecule Agonists for Hypoxia Response Element Signaling Pathway (AID 914; active = well fitted activation curve with a large enough effect in the signal ratio, with a control signal flat, not every such curve was filed as active; the % refers to the signal ratio; also: potency is read from the fitted curve at half-maximal effect; as to activation: % of control where 0% means no effect); settings: ME-180 (cervical carcinoma) HRE-bla reporter, beta-lactamase ratio, CoCl2, 17 h; activation: active compounds read high
Procedure, shortened: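 In Opti-MEM containing 0.5% dialyzed FBS and 10 mM HEPES, ME-180 HRE-bla cells received a compound titration and EC50 CoCl2. They were incubated 17 hours, then CCF4-loaded 2.5 hours at room temperature before ratio reading.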

Structure (SMILES)	Potency [1]	activity change, negative = inhibition [2]	outcome [3]	Potency [4]	Potency [5]	Potency [6]	Potency [7]	Potency [8]	Potency [9]	outcome [10]	Potency [11]	Potency [12]	Potency [13]	Potency [14]	activity change, negative = inhibition [15]	Potency [16]	Potency [17]	activation [17]
COc1cccc(Cn2c(=O)cnc3cnc(Nc4cccc(OC)c4)nc32)c1	> 11.4 µM	15.4%	inactive	> 9.22 µM	> 46 µM	inactive	inactive	2 µM (active)	2 µM (active)	inactive	3.98 µM (active)	2.24 µM (active)	2 µM (active)	inactive				
CN(C)C(=O)c1ccc(-c2nc(N3CCOCC3)c3ccccc3n2)cc1	> 11.4 µM	21.6%	inactive	> 46 µM	> 46 µM	inactive	inactive					inactive	inactive	inactive	0.443%			
COCCn1c(=O)c(CCc2ccccc2)nc2cnc(N(C)C)nc21	> 11.4 µM	3.37%	inactive	> 9.22 µM	> 46 µM					inactive		inactive	inactive	inactive	-26.9%	1.26 µM (active)		
O=c1c(-c2ccccc2)nc2cnc(N3CCOCC3)nc2n1CCc1ccccc1	> 11.4 µM			> 9.22 µM	> 46 µM			7.94 µM (active)		inactive		inactive	inactive	inactive		12.6 µM (active)	3.16 µM (active)	
O=c1c(CCc2ccccc2)nc2cnc(N3CCNCC3)nc2n1Cc1cccs1	> 11.4 µM	3.16%		> 9.22 µM	> 46 µM	inactive	inactive					inactive	inactive	inactive	7.64%			
COc1ccccc1CNc1ncnc2ccc(-c3ccc(C(=O)N(C)C)cc3)cc12	> 11.4 µM	14.5%	inactive	> 46 µM	> 46 µM	inactive				inactive		inactive	inactive	inactive		12.6 µM (active)		
COc1ccccc1-c1nc(N2CCN(C)CC2)c2ccccc2n1		4.89%		> 46 µM		inactive	inactive			inactive		inactive	inactive	inactive	9.75%	12.6 µM (active)		
CN(C)c1ccc(-c2cncnc2NCCN2CCOCC2)cc1	> 11.4 µM		inactive	> 46 µM	> 46 µM	inactive	inactive		3.16 µM (active)	inactive	6.31 µM (active)	inactive	inactive	inactive		15.8 µM (active)	1.26 µM (active)	
c1cn(-c2ncnc3ccc(-c4ccoc4)cc23)cn1	> 11.4 µM	-5.74%	inactive	> 46 µM		inactive	inactive		0.631 µM (active)	inactive		0.141 µM (active)	0.0708 µM (active)	inactive		1.26 µM (active)		
CC(=O)NCCNc1nc(-c2cccc(C#N)c2)nc2ccccc12	> 11.4 µM	12.4%	inactive	> 46 µM	> 46 µM	inactive	inactive					28.2 µM (active)		inactive	2.77%			
CN(C)c1ncc2nc(-c3ccccc3)c(=O)n(C)c2n1	> 11.4 µM			> 9.22 µM	> 46 µM							inactive	inactive	inactive		1 µM (active)	2.51 µM (active)	
COc1ncc2nc(-c3cccs3)c(=O)n(CCC#N)c2n1	> 11.4 µM	8.94%	inactive	> 9.22 µM	> 46 µM	inactive	inactive			inactive		inactive	inactive	inactive	10.4%			25.6%
COc1cccc(-c2nc(NCc3cccnc3)c3ccccc3n2)c1	> 11.4 µM	27.1%	inactive	> 46 µM	> 46 µM	inactive			2 µM (active)	inactive		25.1 µM (active)			-1.11%	0.158 µM (active)		-25.6%
CN(Cc1ccco1)c1cc(-c2ccc3c(c2)OCO3)ncn1	> 11.4 µM	-0.867%		> 46 µM	> 46 µM	inactive			3.98 µM (active)	inactive		2 µM (active)	2.51 µM (active)	inactive	-0.29%			
